Measurements taken from PubChem BioAssay (EPA / NIEHS).
The source made the active and inactive calls. How the source made its calls: active means hit-call score of the fitted dose curve at least 0.9, where 1 is the maximum; inactive means score below 0.9.

How the values were obtained:
[1] = CEETOX_H295R_ESTRADIOL: CeeTox H295R High-throughput Steroidogenesis Assay for Estradiol (AID 2283440); conditions: actives raise or lower the signal;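 further: estradiol secreted into medium quantified by LC-MS/MS after dansyl derivatisation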
How it was run: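 Readout is estradiol in conditioned medium, quantified by reverse-phase HPLC-MS/MS against a 7-point standard curve. Cells: H295R, forskolin-stimulated, then dosed 48 h in 0.1% DMSO; activity fitted in both directions relative to DMSO.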

[2] = CEETOX_H295R_ESTRONE: CeeTox H295R High-throughput Steroidogenesis Assay for Estrone (AID 2283441); conditions: actives raise or lower the signal
How it was run: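 Estrone secreted into medium quantified by LC-MS/MS after dansyl chloride derivatization, following 48 h chemical exposure (0.1% DMSO final) of forskolin-prestimulated (10 uM, 48 h) H295R cells; gain or loss fitted against DMSO; MTT viability in same wells.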

[3] = CEETOX_H295R_PROG: CeeTox H295R High-throughput Steroidogenesis Assay for Progesterone (PROG) (AID 2283442); conditions: actives raise or lower the signal;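 on AC50: human H295R adrenal cells primed with 10 µM forskolin before dosing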
How it was run: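 Measured analyte is progesterone secreted by H295R cells at 48 h of chemical treatment, following 10 uM forskolin priming. Quantitation used HPLC-MS/MS against a 7-point standard curve; cytotoxicity was checked by MTT absorbance.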

[4] = read-out: Fatty acid synthase (Homo sapiens) (UniProt P49327); assay: LTEA_HepaRG_FASN: Life Technologies and Expression Analysis (LTEA) Assay for Fatty Acid Synthase (FASN) using HepaRG (AID 2283448); conditions: mRNA level, 48 h; actives raise or lower the signal;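 on AC50: differentiated human HepaRG liver cells in serum-free induction medium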
How it was run: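 Cells were plated, cultured 48 h, switched to serum-free induction medium, then dosed in duplicate (max 100 uM, half-log dilutions, 0.5% DMSO) for 48 h. RNA was then isolated and FASN quantified by qRT-PCR.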

[5] = read-out: Cyclin D2 (CCND2), CCND2 (gene 894); assay: LTEA_HepaRG_CCND2: Life Technologies and Expression Analysis (LTEA) Assay for Cyclin D2 (CCND2) using HepaRG (AID 2283449); conditions: mRNA level, 48 h; actives raise or lower the signal
How it was run: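 CCND2 transcript levels, quantified by qRT-PCR and normalised to three housekeeping genes, were fitted bidirectionally against 0.5% DMSO. HepaRG cultures were dosed 48 h in duplicate with an 8-point half-log series up to 100 uM.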

[6] = read-out: Cyclin Dependent Kinase Inhibitor 1A (CDKN1A), CDKN1A (gene 1026); assay: LTEA_HepaRG_CDKN1A: Life Technologies and Expression Analysis (LTEA) Assay for Cyclin Dependent Kinase Inhibitor 1A (CDKN1A) using HepaRG (AID 2283450); conditions: mRNA level, 48 h; actives raise or lower the signal
How it was run: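 Gain or loss of CDKN1A transcript is scored by bidirectional fitting against 0.5% DMSO vehicle. Human HepaRG cultures receive chemicals for 48 h across an 8-point series peaking at 100 uM; expression comes from qRT-PCR.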

[7] = read-out: Cyclin D1 (CCND1), CCND1 (gene 595); assay: LTEA_HepaRG_CCND1: Life Technologies and Expression Analysis (LTEA) Assay for Cyclin D1 (CCND1) using HepaRG (AID 2283451); conditions: mRNA level, 48 h; actives raise or lower the signal
How it was run: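 Expression change is measured by qRT-PCR in HepaRG cells after 48 h treatment across eight concentrations topping at 100 uM, with duplicate wells and DMSO (0.5%) serving as baseline for bidirectional fitting.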

[8] = read-out: catalase (CAT), CAT (gene 847); assay: LTEA_HepaRG_CAT: Life Technologies and Expression Analysis (LTEA) Assay for catalase (CAT) using HepaRG (AID 2283452); conditions: mRNA level, 48 h; actives raise or lower the signal;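 on AC50: TaqMan qRT-PCR signal normalized to ACTB GAPDH and POLR2A housekeeping genes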
How it was run: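 Expression of CAT was quantified by TaqMan qRT-PCR with ACTB/GAPDH/POLR2A normalization after 48 h chemical exposure of HepaRG. Eight-point half-log series, top 100 uM, in 0.5% DMSO; gain or loss fitted against vehicle.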

[9] = read-out: Cytochrome P450 (CYP1A1), CYP1A1 (gene 1543); assay: LTEA_HepaRG_CYP1A1: Life Technologies and Expression Analysis (LTEA) Assay for Cytochrome P450 (CYP1A1) using HepaRG (AID 2283454); conditions: mRNA level, 48 h; actives raise or lower the signal
How it was run: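 Using HepaRG cultures with 0.5% DMSO as vehicle, eight-concentration exposures (max 100 uM) lasted 48 h. Transcript levels were measured by TaqMan qRT-PCR and normalized to ACTB, GAPDH and POLR2A.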

[10] = read-out: CFLAR gene, CFLAR (gene 8837); assay: LTEA_HepaRG_CFLAR: Life Technologies and Expression Analysis (LTEA) Assay for CFLAR gene using HepaRG (AID 2283455); conditions: mRNA level, 48 h; actives raise or lower the signal
How it was run: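 Transcript level by qRT-PCR (normalized to ACTB, GAPDH and POLR2A) after 48 h chemical exposure of HepaRG cells, top concentration 100 uM with half-log steps, 0.5% DMSO vehicle, duplicates; fitted bidirectionally against DMSO baseline.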

[11] = read-out: Forkhead box O1 (FOXO1), FOXO1 (gene 2308); assay: LTEA_HepaRG_FOXO1: Life Technologies and Expression Analysis (LTEA) Assay for Forkhead box O1 (FOXO1) using HepaRG (AID 2283456); conditions: mRNA level, 48 h; actives raise or lower the signal
How it was run: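 FOXO1 transcript quantified by qRT-PCR after 48 h chemical exposure (top 100 uM, half-log steps, 0.5% DMSO) of HepaRG cells, housekeeping-normalized (ACTB/GAPDH/POLR2A). Changes fitted in both directions relative to vehicle.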

[12] = read-out: growth arrest and DNA damage 45 (GADD45A), GADD45A (gene 1647); assay: LTEA_HepaRG_GADD45A: Life Technologies and Expression Analysis (LTEA) Assay for growth arrest and DNA damage 45 (GADD45A) using HepaRG (AID 2283458); conditions: mRNA level, 48 h; actives raise or lower the signal
How it was run: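 Transcript induction or loss, quantified by TaqMan qRT-PCR against three housekeeping genes, is the read-out. HepaRG cells received chemicals for 48 h across eight half-log concentrations from 100 uM in 0.5% DMSO; gain and loss fitted relative to DMSO.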

[13] = read-out: Forkhead box O3 (FOXO3), FOXO3 (gene 2309); assay: LTEA_HepaRG_FOXO3: Life Technologies and Expression Analysis (LTEA) Assay for Forkhead box O3 (FOXO3) using HepaRG (AID 2283459); conditions: mRNA level, 48 h; actives raise or lower the signal
How it was run: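 FOXO3 transcript measured by qRT-PCR (normalized to ACTB, GAPDH, POLR2A) after 48 h exposure of HepaRG cells in serum-free induction medium. Duplicates, eight half-log concentrations up to 100 uM, 0.5% DMSO; gain or loss fitted against DMSO.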

[14] = read-out: ABC Transporter (ABCB1), ABCB1 (gene 5243); assay: LTEA_HepaRG_ABCB1: Life Technologies and Expression Analysis (LTEA) Assay for ABC Transporter (ABCB1) using HepaRG (AID 2283460); conditions: mRNA level, 48 h; actives raise or lower the signal
How it was run: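 ABCB1 transcript level measured by TaqMan qRT-PCR against three housekeeping genes after 48 h chemical exposure of differentiated HepaRG cells. Top concentration 100 uM, half-log steps, eight points, 0.5% DMSO vehicle; bidirectional fit relative to DMSO.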

[15] = read-out: growth arrest and DNA damage 45 (GADD45B), GADD45B (gene 4616); assay: LTEA_HepaRG_GADD45B: Life Technologies and Expression Analysis (LTEA) Assay for growth arrest and DNA damage 45 (GADD45B) using HepaRG (AID 2283461); conditions: mRNA level, 48 h; actives raise or lower the signal
How it was run: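 Human HepaRG monolayers receive chemicals for 48 h at eight half-log concentrations, highest 100 uM, in 0.5% DMSO. Expression is measured by TaqMan qRT-PCR and normalized to ACTB, GAPDH and POLR2A.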

[16] = read-out: ABC Transporter (ABCC3), ABCC3 (gene 8714); assay: LTEA_HepaRG_ABCC3: Life Technologies and Expression Analysis (LTEA) Assay for ABC Transporter (ABCC3) using HepaRG (AID 2283462); conditions: mRNA level, 48 h; actives raise or lower the signal
How it was run: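 Transcriptional change of ABCC3 in HepaRG after 48 h treatment, determined by qRT-PCR normalized to endogenous controls. Concentrations spanned eight half-log steps to 100 uM in 0.5% DMSO.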

[17] = read-out: ABC Transporter (ABCB11), ABCB11 (gene 8647); assay: LTEA_HepaRG_ABCB11: Life Technologies and Expression Analysis (LTEA) Assay for ABC Transporter (ABCB11) using HepaRG (AID 2283463); conditions: mRNA level, 48 h; actives raise or lower the signal
How it was run: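 ABCB11 transcript levels quantified by TaqMan qRT-PCR against three housekeeping genes after 48 h chemical exposure of HepaRG cultures. Concentrations up to 100 uM in half-log steps, 0.5% DMSO vehicle; both induction and suppression scored.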

[18] = read-out: flavin-containing dimethylaniline monooxygenases 3 (FMO3), FMO3 (gene 2328); assay: LTEA_HepaRG_FMO3: Life Technologies and Expression Analysis (LTEA) Assay for flavin-containing dimethylaniline monooxygenases 3 (FMO3) using HepaRG (AID 2283453); conditions: mRNA level, 48 h; actives raise or lower the signal
How it was run: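 FMO3 transcript quantified by TaqMan qRT-PCR against three housekeeping genes after 48 h chemical exposure of HepaRG cells. Eight-point half-log series, top 100 uM, 0.5% DMSO vehicle; phenobarbital 1mM induction control; up- or down-regulation fitted.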

[19] = read-out: Tumor necrosis factor receptor superfamily member 6 (Homo sapiens) (UniProt P25445); assay: LTEA_HepaRG_FAS: Life Technologies and Expression Analysis (LTEA) Assay for Fas cell surface death receptor (FAS) using HepaRG (AID 2283447); conditions: mRNA level, 48 h; actives raise or lower the signal
How it was run: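 FAS transcript level was measured by TaqMan qRT-PCR against three housekeeping genes after 48 h chemical exposure. Cells were HepaRG, 0.5% DMSO vehicle, with a top concentration of 100 uM and half-log dilutions over eight points, in duplicate.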

[20] = CEETOX_H295R_TESTO: CeeTox H295R High-throughput Steroidogenesis Assay for Testosterone (TESTO) (AID 2283457); conditions: actives raise or lower the signal
How it was run: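 Steroidogenesis in H295R cells following OECD 456 with minor changes; 48 h exposure. Medium testosterone by HPLC-MS/MS, DMSO as baseline, with MTT viability run in parallel.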

Measured: AC50

Chain of Fatty acid synthase (Homo sapiens) (P49327 whole entry, looked up): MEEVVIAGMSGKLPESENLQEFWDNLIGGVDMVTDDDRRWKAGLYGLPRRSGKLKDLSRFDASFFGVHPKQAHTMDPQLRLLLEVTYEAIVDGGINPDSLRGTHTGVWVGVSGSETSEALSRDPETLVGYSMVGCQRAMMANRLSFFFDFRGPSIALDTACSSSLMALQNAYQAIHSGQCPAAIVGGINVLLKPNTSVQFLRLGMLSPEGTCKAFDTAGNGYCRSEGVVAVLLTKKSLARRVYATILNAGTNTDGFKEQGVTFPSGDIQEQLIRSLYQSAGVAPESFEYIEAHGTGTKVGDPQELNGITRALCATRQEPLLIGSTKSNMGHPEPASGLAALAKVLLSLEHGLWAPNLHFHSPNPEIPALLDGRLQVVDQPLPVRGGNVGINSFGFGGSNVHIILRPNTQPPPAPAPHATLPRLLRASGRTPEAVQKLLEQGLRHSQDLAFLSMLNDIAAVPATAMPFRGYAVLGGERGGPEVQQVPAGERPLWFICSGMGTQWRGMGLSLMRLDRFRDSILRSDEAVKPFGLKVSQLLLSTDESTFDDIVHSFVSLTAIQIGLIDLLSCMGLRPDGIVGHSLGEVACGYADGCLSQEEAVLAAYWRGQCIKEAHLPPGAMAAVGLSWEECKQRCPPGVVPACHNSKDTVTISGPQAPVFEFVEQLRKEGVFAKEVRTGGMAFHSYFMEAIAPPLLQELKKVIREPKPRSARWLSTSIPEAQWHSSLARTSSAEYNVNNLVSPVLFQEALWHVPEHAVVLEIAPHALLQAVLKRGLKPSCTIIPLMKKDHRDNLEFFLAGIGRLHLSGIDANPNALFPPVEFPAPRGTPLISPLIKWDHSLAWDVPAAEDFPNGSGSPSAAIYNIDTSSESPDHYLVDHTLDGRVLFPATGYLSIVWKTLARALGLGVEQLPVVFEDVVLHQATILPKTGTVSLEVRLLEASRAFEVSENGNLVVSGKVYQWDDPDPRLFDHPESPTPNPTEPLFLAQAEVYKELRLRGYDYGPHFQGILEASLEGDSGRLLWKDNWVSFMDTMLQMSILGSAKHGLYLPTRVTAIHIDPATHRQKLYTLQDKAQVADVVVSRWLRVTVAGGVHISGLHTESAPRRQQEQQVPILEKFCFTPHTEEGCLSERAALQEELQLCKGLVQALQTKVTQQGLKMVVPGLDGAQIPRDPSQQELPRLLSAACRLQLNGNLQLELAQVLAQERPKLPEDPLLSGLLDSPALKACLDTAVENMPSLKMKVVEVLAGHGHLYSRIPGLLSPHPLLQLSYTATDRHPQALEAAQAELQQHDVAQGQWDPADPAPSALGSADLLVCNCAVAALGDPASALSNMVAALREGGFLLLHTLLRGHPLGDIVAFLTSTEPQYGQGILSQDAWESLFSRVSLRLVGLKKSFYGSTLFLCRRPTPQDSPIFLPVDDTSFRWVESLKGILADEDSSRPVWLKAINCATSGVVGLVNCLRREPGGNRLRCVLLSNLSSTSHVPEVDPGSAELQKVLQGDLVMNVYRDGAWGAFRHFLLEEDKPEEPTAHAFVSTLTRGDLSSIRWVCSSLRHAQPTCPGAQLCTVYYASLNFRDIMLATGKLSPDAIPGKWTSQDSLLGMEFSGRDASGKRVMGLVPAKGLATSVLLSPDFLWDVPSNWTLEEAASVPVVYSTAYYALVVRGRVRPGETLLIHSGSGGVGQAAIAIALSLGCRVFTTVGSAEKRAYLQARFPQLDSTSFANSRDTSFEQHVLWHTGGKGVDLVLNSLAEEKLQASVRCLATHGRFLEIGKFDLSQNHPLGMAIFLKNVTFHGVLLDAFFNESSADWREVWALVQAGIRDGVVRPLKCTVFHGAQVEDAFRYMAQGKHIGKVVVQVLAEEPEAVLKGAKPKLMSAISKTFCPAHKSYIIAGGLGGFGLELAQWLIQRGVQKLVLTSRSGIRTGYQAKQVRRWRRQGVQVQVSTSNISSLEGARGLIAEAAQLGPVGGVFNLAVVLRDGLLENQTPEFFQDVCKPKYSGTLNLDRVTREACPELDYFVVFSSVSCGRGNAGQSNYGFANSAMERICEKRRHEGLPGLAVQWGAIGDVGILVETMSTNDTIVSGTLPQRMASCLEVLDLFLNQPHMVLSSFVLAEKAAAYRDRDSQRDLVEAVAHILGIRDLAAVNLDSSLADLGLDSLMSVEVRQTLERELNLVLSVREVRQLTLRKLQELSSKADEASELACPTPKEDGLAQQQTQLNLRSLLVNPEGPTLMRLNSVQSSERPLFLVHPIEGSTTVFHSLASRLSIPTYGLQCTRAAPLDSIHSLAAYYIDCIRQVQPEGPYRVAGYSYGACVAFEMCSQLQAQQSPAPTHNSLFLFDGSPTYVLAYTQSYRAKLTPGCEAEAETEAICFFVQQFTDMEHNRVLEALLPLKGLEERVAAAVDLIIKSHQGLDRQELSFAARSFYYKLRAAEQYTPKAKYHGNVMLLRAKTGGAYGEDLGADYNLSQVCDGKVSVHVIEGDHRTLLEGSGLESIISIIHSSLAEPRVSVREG

COc1cccc([C@H](O)C2CCN(CCc3ccc(F)cc3)CC2)c1OC
active: [3] 0.405 µM | [9] 54.5 µM | [17] 26.6 µM
not listed: [18] | [19] | [20]
inactive: all other assays above

Clc1cc(Cl)c2c(c1)N=C1CCCCCN1C2
active: [9] 1.61 µM
not listed: [1] | [2] | [15] | [19] | [20]
inactive: all other assays above

NC(=O)c1nc(-c2cccc(-c3cc(F)ccc3OCC(F)(F)C(F)(F)F)c2)n[nH]1
active: [4] 79 µM | [8] 50 µM | [9] 20.1 µM | [13] 50 µM | [16] 84 µM
not listed: [15]
inactive: all other assays above
